# About 83,000 compounds went through this panel and 20% of them were active in at least one assay; those are over-represented in the sample as a whole.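 96-well plates, one dose, 48 hours. Percent growth reported; active if below 10.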 Values without a mark were called inactive. Active and inactive are the calls of the source.
# Assays:
# Experiment in all cases: NCI-60 one-dose screen, 48 h (100 = growth as untreated, 0 = no growth, -100 = all killed)
# HT29 colon = settings: 10 µM unless noted
# SNB-75 CNS = settings: 10 µM unless noted
# SNB-19 CNS = settings: 10 µM unless noted
# U251 CNS = settings: 10 µM unless noted
# PC-3 prostate = settings: 10 µM unless noted
# SK-MEL-5 melanoma = settings: 10 µM unless noted
# UACC-62 melanoma = settings: 10 µM unless noted
# SK-MEL-28 melanoma = settings: 10 µM
# SK-MEL-2 melanoma = settings: 10 µM unless noted
# LOX IMVI melanoma = settings: 10 µM unless noted
Compound,growth (HT29 colon),growth (SNB-75 CNS),growth (SNB-19 CNS),growth (U251 CNS),growth (PC-3 prostate),growth (SK-MEL-5 melanoma),growth (UACC-62 melanoma),growth (SK-MEL-28 melanoma),growth (SK-MEL-2 melanoma),growth (LOX IMVI melanoma)
COc1cccc(-c2nn(C)c3sc(C(=O)NCCN4CCN(c5ccccc5F)CC4)cc23)c1,17%,64.8%,92.4%,59%,38.3%,-79.6% (active),-72.1% (active),-75.2% (active),99.4%,
Clc1ccc(Nc2scc3[n+]2CCC3)cc1,106%,94.3%,98.4%,98%,89.2%,,87.3%,100%,106%,102%
CCCCc1ccc(NS(=O)(=O)c2cc3c4c(c2)CCN4C(=O)CC3)cc1,29.9%,33.9%,26.8%,11%,38.3%,0.989% (active),-28.9% (active),40.5%,40.8%,
COc1ccc(C(=O)Nc2ccc3nc(N4CCCCC4)cc(C)c3c2)cc1OC,20.8%,102%,109%,69.3%,45.1%,88.1%,98.5%,94.5%,119%,
O=c1oc2ccc(I)cc2c(=O)n1-c1ccc(F)cc1F,107%,-13.4% (active),14.7%,8.66% (active),3.58% (active),,0.781% (active),18.9%,-17.3% (active),11.4%
COc1ccc(S(=O)(=O)N(Cc2ccc3c(n2)C=CC(C)(C)O3)C2CCC2)cc1OC,3.8% (active),-12.5% (active),8.75% (active),0.365% (active),-3.05% (active),,-14.7% (active),-18.8% (active),-37.5% (active),-40.6% (active)
O=c1oc2ccc(F)cc2c(=O)n1-c1ccc(Cl)cc1F,26.7%,-13.6% (active),16.1%,2.3% (active),0.0571% (active),,-8.7% (active),14.7%,-28.7% (active),16.9%
COc1ccc(N2C(=O)CC(c3cc(OC)c(OC)c(OC)c3)C3C2=NC(=O)N3C)cc1 (stereo not given),104%,99.5%,102%,110%,100%,,104%,108%,116%,103%
O=C1c2ccccc2C(=O)c2c1ccc1[nH]c(CCl)nc21,5.78% (active),33.4%,47.8%,9.78% (active),39.3%,,39.5%,57.6%,27.4%,-36.9% (active)
O=c1oc2ccc(Cl)cc2c(=O)n1-c1cc(C(F)(F)F)cc(C(F)(F)F)c1,1.92% (active),-36.2% (active),13.5%,-15.2% (active),11.9%,,-34.7% (active),-18.9% (active),-34.2% (active),-15.5% (active)
O=c1oc2ccc(I)cc2c(=O)n1-c1ccc(Br)cc1F,50%,-18.9% (active),18.2%,0.297% (active),1.7% (active),,-14.7% (active),2.3% (active),-27.7% (active),11.2%
CCN(CC)c1cc(C)c2cc(NC(=O)c3cccc(OC)c3)ccc2n1,67.8%,81.6%,84.3%,55%,39.5%,57.3%,81%,85.2%,98.6%,
COc1ccc(-c2c(-c3ccc(OC)c(O)c3)cnc3ncnn23)cc1,108%,99.6%,102%,102%,105%,,99%,114%,107%,99.8%
COc1ccc(/C=C2\CCC/C(=C\c3ccc(OC)c(OC)c3)C2=O)cc1OC,1.7% (active),0.689% (active),37.8%,12.3%,40.8%,5.95% (active),-2.18% (active),,86.4%,-35% (active)
COCCN(C(=O)Cc1cccs1)C(C(=O)NCc1ccc(OC)cc1)c1ccc(C(C)C)cc1 (stereo not given),97.2%,79.7%,106%,97.1%,47.5%,98.2%,84.8%,113%,102%,
COc1cc([C@@H]2NC(=O)NC(C)=C2C(=O)Nc2nc(-c3ccc(Cl)cc3)cs2)ccc1O,108%,87.3%,113%,97.9%,88.9%,,91.6%,110%,105%,94.2%
O=c1oc2ccc(Br)cc2c(=O)n1-c1ccc(F)cc1F,97.7%,-12.1% (active),12.5%,7.07% (active),0.771% (active),,-0.768% (active),20.3%,-16.1% (active),12.6%
O=C(CCc1nnc2sc(-c3ccc(Cl)cc3Cl)nn12)c1nc2ncccc2[nH]1,-13% (active),35.3%,26.9%,-74.2% (active),-38.6% (active),,-36.6% (active),-9.94% (active),-11.5% (active),-88.3% (active)
COc1ccc(C2C3=C(COC3=O)N(CCO)c3cc4c(cc32)OCCO4)cc1 (stereo not given),50.7%,60.4%,81.2%,87%,72.9%,60.8%,72.4%,,95%,77.4%
Cc1ccc(Cn2c(N3CCC(C(=O)NCc4cccs4)CC3)nc3ccccc32)cc1,48.6%,77.5%,112%,73.9%,39.8%,92%,101%,98.1%,101%,
FC(F)(F)c1cccc(Nc2nc(-c3ccccc3)nc3ncccc23)c1,15%,91.4%,100%,58.3%,6.17% (active),-91.4% (active),-50.6% (active),-84.6% (active),104%,
CC/C=C\C[C@H](O)C/C=C1/C(=O)C=C[C@@H]1C/C=C\CCCC(=O)OCCS(=O)(=O)c1ccccc1,45.1%,111%,56.2%,16.3%,63.4%,,16.1%,73.9%,72%,-34.1% (active)
Nc1cccc(Nc2cc(S(=O)(=O)O)c(N)c3c2C(=O)c2ccccc2C3=O)c1,96.3%,82.2%,101%,95.5%,100%,103%,106%,,100%,85%
COc1ccccc1CNC(=O)C1c2ccccc2C(=O)N(CC(C)C)C1c1cccs1 (stereo not given),11.9%,67.5%,90.6%,49.7%,47.8%,52.2%,46.4%,58.1%,87.2%,
O=S1(=O)N(Cc2ccccc2)[C@@H](Cc2ccccc2)C2O[C@H]2[C@H](Cc2ccccc2)N1Cc1ccccc1 (stereo not given in full),46.7%,46.3%,44.9%,41.5%,42%,28.3%,40.8%,,84.1%,19.6%
N[C@@H](CC/[N+]([O-])=N/O)C(=O)O,99.8%,113%,97.8%,94.9%,102%,,98.4%,106%,107%,104%
O=C(Nc1ccccc1O)c1ccc(-c2ccc(Cl)cc2Cl)o1,53.9%,78.1%,89.2%,81.1%,71.7%,85.9%,105%,98.6%,96.3%,
O=C(Nc1ccccc1O)c1ccc(Oc2cccc(C(=O)Nc3ccccc3O)c2)cc1,77.7%,31.1%,21.7%,11.8%,32.6%,10.9%,-33% (active),32.6%,28.4%,
Cc1nn(-c2nc3ccccc3[nH]2)c2c1C(c1ccc(OCC(N)=O)cc1)CC(=O)N2 (stereo not given),109%,92.3%,103%,110%,97.4%,,97.8%,105%,107%,109%
CNCCNc1nc2ccccc2c2c(=O)c3cccc(OC)c3sc12,-17.5% (active),26.2%,42%,-45.2% (active),,57.9%,44.4%,62.3%,73.1%,12.2%
